In all, about 320,000 compounds went through this assay and about 2,100 (0.66%) were called active. Roughly 53% stayed inconclusive and do not appear here. The call rests on the fitted dose curve; in most records, active means well fitted inhibition curve with a large enough effect in the signal ratio, with a control signal flat (not every such curve was filed as active); inconclusive means small, poorly fitted or top-dose-only effect, or effect the other way, or a change in a side signal; inactive means flat fitted curve, though single readings scatter; the % refers to the signal ratio. Shown is part of a subset that was picked to be rich in actives.
Potency means the concentration at half of the fitted maximal effect.

This assay in a line: qHTS Assay for Lipid Storage Modulators in Drosophila S3 Cells.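 On cell number change: cells counted by Cell Tracker Red CMTPX staining in the red channel.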 On lipid storage change, negative = inhibition: on the % scale 0 is the no-effect control and ±100 the full control effect. The note with it: BODIPY lipid droplet fluorescence, 18-24 h, cells fed with added oleic acid; cell number change: measured here: cell count max response; series mostly up to 46.1 µM; lipid storage change, negative = inhibition: at the top concentration. The procedure, abridged: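 Laser-scanning cytometry quantifies lipid droplet accumulation (500–530 nm total intensity; droplet/cell object ratio) in oleic acid-fed (400 uM added) Drosophila S3 cells treated with a concentration series. 20 uM Triacsin C defined 100% inhibition.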
For the molecule `Cc1cccc(C)c1NC(=O)CNC(=O)C1CCCN(C(=O)c2ccc(Cl)cc2)C1` (stereo not drawn), the “lipid storage change, negative = inhibition” value was 10.7% (inactive) and the cell number change stood at 1.48%. As to `Cc1noc(C)c1COc1ccc(C(=O)N(C)CCOc2ccccc2)cc1`, the Potency was 8.2 µM (active) and the cell number change is -18.6%. For the molecule `CCC(Sc1ccc(C(=O)O)cc1)C(=O)O` (stereo not drawn), the “lipid storage change, negative = inhibition” value was 2.17% (inactive) and the cell number change was found to be 22.4%. For `Cc1c(C(=O)OC(C)C)nnn1-c1nonc1N` the same measures were -3.46% (inactive) and 7.24%. With `COc1ccc(N2C(=O)CC(N(CCc3ccc(OC)c(OC)c3)C(=S)Nc3ccccc3)C2=O)cc1` (stereo not drawn), the “lipid storage change, negative = inhibition” value was -6.57% (inactive) and the cell number change is -11.8%.

On to `O=C(Cc1ccccc1)NNC(=O)c1ccc(NC(=O)c2ccccc2)cc1`, for which the “lipid storage change, negative = inhibition” value was -12.8% (inactive) and the cell number change was 27.8%. For the molecule `CC(=O)c1ccc(S(=O)(=O)N2CCN(C(=O)c3ccccc3Cc3ccccc3)CC2)cc1`, the “lipid storage change, negative = inhibition” value was 18% (inactive).

As to `N#Cc1ccc(COc2cccc3cccnc23)cc1`, the molecule was classed as inactive and the cell number change is -22.2%. `Cc1c(C)n(CCO)c2ncnc(Nc3ccc(F)cc3)c12`: the “lipid storage change, negative = inhibition” value was 1.25% (inactive) and the cell number change was 17.8%. As for `CCCN(CCC)S(=O)(=O)c1nc2nc(C)cc(C)n2n1`, the outcome was inactive and the cell number change was 8.75%. Take `COc1ccc(NC(=O)C2CC(c3ccccc3O)=NO2)cc1OC` (stereo not drawn): the result was inactive. With `COCCNS(=O)(=O)c1ccc(F)c(OC)c1`, the Potency is 20.6 µM (active) and the cell number change is 2.25%. With `O=C(N1CCCC1)C12CC3CCC(CC(C3)C1)C2`, the call was inactive and the cell number change was 3.73%. For the molecule `CC(=O)Nc1ccc(C(=O)/C=C/c2ccco2)cc1`, the “lipid storage change, negative = inhibition” value is 9.95% (inactive) and the cell number change is -0.499%. Turning to `COc1cccc(-c2noc(CCCC(=O)N3CCOCC3)n2)c1`, the “lipid storage change, negative = inhibition” value is -11.5% (inactive) and the cell number change came out at -4.07%. As to `CC(C)c1ccc2[nH]c3nc(SCC(=O)NC4CC4)nnc3c2c1`, the Potency is 0.651 µM (active) and the cell number change was 8.7%. For `CCCNS(=O)(=O)c1cccc2cccnc12`, the cell number change was 2.48% and the lipid storage change, negative = inhibition was -0.974% [at 9.22 µM] (inactive). Taken in the same sequence, the figures for `CC1(C)CC(O)C(C)(C)N1O` (stereo not drawn) were 0.759% and -10.4% (inactive). As to `Cc1ccsc1-c1nc(CN2CCCC2c2ccc(F)cc2)c(C)o1` (stereo not drawn), the “lipid storage change, negative = inhibition” value was 8.98% (inactive) and the cell number change was found to be 4.95%. For `CSc1nc(-c2ccc(Cl)cc2)c(C#N)c(=O)[nH]1` the same measures were 0.0192% (inactive) and -0.138%.

For the molecule `O=C(C1=C(O)C(=O)N(Cc2ccco2)C1c1cccc(Cl)c1)c1ccco1` (stereo not drawn), the “lipid storage change, negative = inhibition” value was -28% (inactive) and the cell number change amounted to 15%. Consider `N#C/C(=C\c1ccc(Oc2ccc(C(F)(F)F)cc2[N+](=O)[O-])cc1)c1nc2ccccc2[nH]1`, for which the outcome was inactive and the cell number change amounted to -10.6%.

As to `Cc1cc(C)cc(NC(=O)N2CCN(S(C)(=O)=O)CC2)c1`, the “lipid storage change, negative = inhibition” value is 14.6% (inactive) and the cell number change was 5.38%. Taken in the same sequence, the figures for `Nc1cccc2c1C(=O)N(C(=O)/C=C/c1cccc(F)c1)C2=O` were -19.8% (inactive) and -23.5%. As for `Cc1ccc(C(NC(=O)N2CC(C)OC(C)C2)C(Cl)Cl)cc1F` (stereo not drawn), the “lipid storage change, negative = inhibition” value is -10.8% (inactive) and the cell number change came to -1.54%. For the molecule `CN(CC(O)COc1ccc2ccccc2c1)C1CCCCC1` (stereo not drawn), the “lipid storage change, negative = inhibition” value was -12.6% (inactive) and the cell number change came to -0.529%. Regarding `CC(C)=C(NC(=O)c1ccccc1)C(=O)NC(Cc1ccccc1)C(=O)O` (stereo not drawn), the Potency is 1.16 µM (active) and the cell number change is -15%. As to `COC(=O)Cc1cc(=O)n2[nH]c(C)c(-c3ccccc3)c2n1`, the “lipid storage change, negative = inhibition” value is -8.25% (inactive) and the cell number change was -1.66%. Consider `Cc1ccsc1C(=O)OCC(=O)NCCNC(=O)COC(=O)c1sccc1C`, for which the cell number change was 12.8% and the lipid storage change, negative = inhibition was -4.96% [at 0.0737 µM] (inactive). In the case of `Cc1ccc(C2(C)NC(=O)N(CC(=O)Nc3ccc4c(c3)CCC4)C2=O)cc1` (stereo not drawn), the “lipid storage change, negative = inhibition” value was 8.92% (inactive) and the cell number change came out at -12.5%. For the molecule `CCn1c2ccccc2c2cc(NC(=O)CN(C)CC(=O)Nc3ccc(N4CCOCC4)cc3)ccc21`, the cell number change is -4.9% and the lipid storage change, negative = inhibition is -0.511% [at 9.22 µM] (inactive). Turning to `Cc1cccc(N2CC(C(=O)Nc3ccccc3N3CCCC3)CC2=O)c1C` (stereo not drawn), the call was inactive. Turning to `CCC(Sc1nc(C)cc(C)n1)C(=O)Nc1nccs1` (stereo not drawn), the Potency was 2.06 µM (active) and the cell number change is -0.54%. In the case of `CSc1nc(-c2ccc(C)cc2)nc(C(Cl)Cl)n1`, the “lipid storage change, negative = inhibition” value is 7.05% (inactive) and the cell number change turned out to be 10.6%. `O=C(NCCCc1ccccc1)C1CC(=O)N(c2ccc3c(c2)OCCO3)C1` (stereo not drawn): the “lipid storage change, negative = inhibition” value was 9.93% (inactive) and the cell number change stood at 12.6%.

`COc1cccc(NC(=O)Cn2c3ccccc3c3nc4n(c(=O)c32)CCCS4)c1`: the “lipid storage change, negative = inhibition” value was -0.494% (inactive).

For the molecule `O=C(CCN1C(=O)/C(=C\c2ccc(F)cc2)SC1=S)Nc1ccccc1`, the molecule was classed as inactive. `COc1ccc(/C=N/N=C2/NC(=O)C(c3ccccc3)(c3ccccc3)S2)cc1`: the Potency is 16.4 µM (active) and the cell number change came out at 1.45%.

With `CC(C)(C)NC(=O)COC(=O)c1cc(S(=O)(=O)N2CCCCC2)ccc1N1CCOCC1`, the “lipid storage change, negative = inhibition” value was -8.17% (inactive).

`CCC(C)Nc1cc(C)c(C#N)c2nc3ccccc3n12` (stereo not drawn): the “lipid storage change, negative = inhibition” value is 6.81% (inactive) and the cell number change stood at 5.52%. Consider `CCCC1(C(=O)OCC)NC(c2ccc(O)cc2)C2C(=O)N(c3ccc4c(c3)OCCO4)C(=O)C21` (stereo not drawn), for which the Potency was 18.4 µM (active).

With `CC1(C)C([N+](=O)[O-])C(c2ccc(F)cc2)NC(c2ccc(F)cc2)C1[N+](=O)[O-]` (stereo not drawn), the molecule was called inactive and the cell number change amounted to 2.48%. For the molecule `CCc1ccc(NC(=S)N2CCC(NC(=O)c3ccccc3OC)CC2)cc1`, the “lipid storage change, negative = inhibition” value was -7.78% (inactive) and the cell number change is 12.5%. Turning to `CC(C)CCN1CC(C(=O)NC(C)C)CC1=O` (stereo not drawn), the “lipid storage change, negative = inhibition” value was 1.74% (inactive) and the cell number change turned out to be -5.32%.

Turning to `COc1ccc(NS(=O)(=O)c2ccc3oc(=O)ccc3c2)cc1`, the “lipid storage change, negative = inhibition” value is -5.71% (inactive) and the cell number change is -11.6%.

Source of the values: PubChem BioAssay AID2685 (National Center for Advancing Translational Sciences (NCATS), 2010).
